Results published in PubChem BioAssay.
For part of these data: Measured potencies and affinities stand elsewhere. The source made the active and inactive calls.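 The calls were made as follows, unless noted: active = calcium signal rise above buffer-control mean plus 5 SD in both duplicates, and also a hit in the primary screen; inactive = the rest.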

Assays:
[1] = test system: TRPC4 beta (transient receptor potential cation channel C4), mouse; assay: activators of mouse TRPC4 channel, confirmation, cell-based, Fluo4 calcium, HEK293 TRPC4beta/mu-opioid, duplicates, 10 µM (AID 2426;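 active = fluorescence ratio normalized to control raised more than 50% in primary screen plus both repeat runs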;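 as to activation: percent rise of integrated ratio over buffer wells lacking compound which define 0%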); conditions: Fluo4 calcium fluorescence, at 10 µM; hits give high values
[2] = test system: transient receptor potential cation channel C4 beta (TRPC4), mouse; assay: activators of mouse TRPC4 channel, confirmation, cell-based, second round, Fluo4, HEK293 TRPC4beta/mu-opioid, 1 µM (AID 2461;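 active = primary screen active and over 50% activation in each of two duplicate runs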); conditions: Fluo4 calcium fluorescence, at 1 µM; hits give high values
[3] = test system: TRPC4 (transient receptor potential cation channel C4 beta), mouse; assay: positive allosteric modulators of mouse TRPC4, confirmation, cell-based, second round, Fluo-4, HEK293 TRPC4beta/mu-opioid, 1 µM (AID 2554;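 active = primary screen hit whose fluorescence ratio, in both repeats, exceeds the weak agonist control mean by 3 SD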); conditions: DAMGO EC20, Fluo-4 calcium flux, at 1 µM; hits give high values
[4] = test system: TRPC4 beta (transient receptor potential cation channel C4), mouse; assay: positive allosteric modulators of mouse TRPC4, confirmation, cell-based, Fluo-4, HEK293 TRPC4beta/mu-opioid (AID 2555;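 active = primary screen hit whose calcium fluorescence ratio, in both repeats, exceeds the weak agonist control mean by 3 SD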); conditions: DAMGO EC20, Fluo-4 calcium flux, at 10 µM; hits give high values
[5] = biological target: Short transient receptor potential channel 4 (Mus musculus) (UniProt Q9QUQ5); assay: inhibitors of mouse TRPC4 channel, confirmation, cell-based, Fluo4, HEK293 TRPC4beta/mu-opioid (AID 2636;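 active = calcium signal cut by more than 3 SD below the full-agonist control yet still positive, in both repeats and the earlier primary screen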); conditions: DAMGO, Fluo4 calcium flux, at 10 µM; hits give high values
[6] = biological target: Short transient receptor potential channel 4 (Mus musculus) (UniProt Q9QUQ5); assay: inhibitors of mouse TRPC4 channel, confirmation, cell-based, second round, Fluo4, HEK293 TRPC4beta/mu-opioid, 1 µM (AID 2637;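 active = calcium signal ratio cut to more than 3 SD under the fully stimulated control mean yet still positive, in both repeats and the primary screen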;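 as to inhibition: percent of integrated ratio relative to wells lacking test compound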); conditions: Fluo4 calcium flux, DAMGO, at 1 µM; hits give high values
[7] = biological target: Short transient receptor potential channel 4 (Mus musculus) (UniProt Q9QUQ5); assay: mouse TRPC4 channel activators, dose response, cell-based, HEK293 TRPC4/mu-opioid, Fluo-4 calcium (AID 434937;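 active = primary screen activator hit with a dose response curve and TRPC4 channel activation at any tested dose; inactive = no activation, no dose response, or not a primary hit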)
[8] = biological target: Short transient receptor potential channel 4 (Mus musculus) (UniProt Q9QUQ5); assay: TRPC4 positive allosteric modulators, dose response, cell-based, HEK293 TRPC4/mu-opioid, Fluo-4 calcium, EC20 DAMGO (AID 434941;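 active = earlier screen potentiator hit that boosts the TRPC4 ion channel at some dose, with a dose response; inactive = no potentiation, no dose response, or not a prior hit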;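 also: calcium entry triggered by an EC20 dose of DAMGO at the co-expressed mu-opioid receptor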)
[9] = biological target: Short transient receptor potential channel 4 (Mus musculus) (UniProt Q9QUQ5); assay: mouse TRPC4 channel inhibitors, dose response, cell-based, HEK293 TRPC4/mu-opioid, Fluo-4 calcium (AID 434942;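 active = primary screen inhibitor hit that blocks the TRPC4 channel at some tested dose, yielding a dose curve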)
[10] = biological target: Short transient receptor potential channel 6 (Mus musculus) (UniProt Q61143); assay: inhibition of mouse TRPC6 channel, confirmation, selectivity assay for TRPC4 inhibitor project, cell-based, HEK293, membrane potential dye, duplicate (AID 434948;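 active = active in primary screen and both duplicates, each dropping signal beyond three positive-control SD with fluorescence still positive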); conditions: HEK293 TRPC6, membrane potential dye fluorescence, at 10 µM, stimulated with maximal-effect acetylcholine; hits give high values
[11] = biological target: Short transient receptor potential channel 6 (Mus musculus) (UniProt Q61143); assay: activation of mouse TRPC6 channel, confirmation, selectivity assay for TRPC4 activator project, cell-based, HEK293, membrane potential dye, duplicate (AID 434950;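 active = membrane potential signal rise above negative control mean plus 3 SD in both duplicates, also active in the earlier TRPC4 screen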); conditions: HEK293 TRPC6, membrane potential fluorescence, at 10 µM; hits give high values
[12] = biological target: Short transient receptor potential channel 6 (Mus musculus) (UniProt Q61143); assay: TRPC6 potentiation by TRPC4 potentiator hits, confirmation, selectivity assay for TRPC4 potentiator project, HEK293 cells, membrane potential dye, duplicate (AID 434952;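 active = compound raising the membrane signal above positive-control mean plus 3 SD in both repeats, and a primary screen hit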); conditions: HEK293 TRPC6, membrane potential dye fluorescence, at 10 µM, maximal acetylcholine added after compound; hits give high values
[13] = biological target: Short transient receptor potential channel 4 (Mus musculus) (UniProt Q9QUQ5); assay: calcium flux activators in TRPC4/5HT1a cells, counter-screen for TRPC4 activator project, cell-based, second counter screen, HEK293 TRPC4/5HT1a, Fluo-4 (AID 434977); conditions: Fluo-4 calcium flux, at 10 µM; hits give high values;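 as to activation: plate controls were assay buffer for no effect and maximal serotonin response for full effect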
[14] = calcium flux inhibitors in TRPC4/5HT1a cells, confirmation, counter-screen for TRPC4 inhibitor project, cell-based, second counter screen, HEK293 TRPC4/5HT1a, Fluo-4 (AID 434978;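 active = primary screen active whose calcium signal fell more than 3 SD beyond the full-serotonin control mean in both duplicate plates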;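 as to outcome: serotonin given first at submaximal then at maximal dose after compound preincubation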); conditions: Fluo-4 calcium flux, at 10 µM, serotonin added to trigger calcium flux; hits give high values
[15] = test system: TRPC4 (mouse), co-expressed with 5HT1a in HEK293; assay: calcium flux potentiators in TRPC4/5HT1a cells, confirmation, counter-screen for TRPC4 potentiator project, cell-based, second counter screen, HEK293 TRPC4/5HT1a, Fluo-4 (AID 434979;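 active = signal rise over 3 SD above mean of control wells given weak agonist, in both repeats and first screen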); conditions: Fluo-4 calcium flux, at 10 µM, serotonin added at its EC20 dose; hits give high values
[16] = calcium flux activation in mu-opioid HEK293 cells, confirmation, counter-screen for TRPC4 activator project, cell-based, HEK293 mu-opioid receptor line (AID 449723;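 active = hit in primary screen, with calcium signal over 5 SD above buffer well mean in both duplicates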;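 also: counter screen cells carry the mu-opioid receptor alone and lack TRPC4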); conditions: Fluo-4 calcium fluorescence, at 10 µM; hits give high values
[17] = calcium flux enhancement in mu-opioid HEK293 cells, confirmation, counter-screen for TRPC4 allosteric potentiator project, cell-based, HEK293 mu-opioid receptor line (AID 449724;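 active = calcium signal rise more than 3 SD above the low-dose agonist control mean, in both duplicate plates and the primary screen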); conditions: Fluo-4 calcium flux, at 10 µM, compound added before EC20 DAMGO stimulus; hits give high values

Short transient receptor potential channel 4 (Mus musculus), sequence (Q9QUQ5 whole entry, looked up): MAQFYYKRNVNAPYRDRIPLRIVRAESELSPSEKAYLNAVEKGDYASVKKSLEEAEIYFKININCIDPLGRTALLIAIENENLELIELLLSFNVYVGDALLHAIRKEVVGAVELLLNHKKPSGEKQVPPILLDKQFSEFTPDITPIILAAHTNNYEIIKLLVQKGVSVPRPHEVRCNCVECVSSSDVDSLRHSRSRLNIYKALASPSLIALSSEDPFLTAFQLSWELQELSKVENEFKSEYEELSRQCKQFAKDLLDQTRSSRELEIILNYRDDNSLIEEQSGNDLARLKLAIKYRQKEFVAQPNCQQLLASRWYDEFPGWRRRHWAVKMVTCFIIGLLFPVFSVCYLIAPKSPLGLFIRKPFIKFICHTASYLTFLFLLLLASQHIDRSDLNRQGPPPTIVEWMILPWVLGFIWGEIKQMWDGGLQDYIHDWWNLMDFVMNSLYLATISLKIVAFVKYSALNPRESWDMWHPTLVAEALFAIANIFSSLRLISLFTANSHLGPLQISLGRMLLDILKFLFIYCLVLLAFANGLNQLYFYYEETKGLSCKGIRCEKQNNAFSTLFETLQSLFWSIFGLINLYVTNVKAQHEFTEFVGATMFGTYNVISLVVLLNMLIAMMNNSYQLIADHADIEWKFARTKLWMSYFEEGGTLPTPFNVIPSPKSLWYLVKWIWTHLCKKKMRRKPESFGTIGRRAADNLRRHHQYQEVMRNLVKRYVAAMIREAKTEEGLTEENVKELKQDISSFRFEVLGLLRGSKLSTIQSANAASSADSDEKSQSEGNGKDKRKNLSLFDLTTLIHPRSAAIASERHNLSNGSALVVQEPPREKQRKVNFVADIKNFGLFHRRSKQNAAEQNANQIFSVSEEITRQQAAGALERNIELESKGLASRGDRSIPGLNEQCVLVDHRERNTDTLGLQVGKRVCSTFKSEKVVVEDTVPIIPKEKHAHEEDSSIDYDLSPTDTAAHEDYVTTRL
Short transient receptor potential channel 6 (Mus musculus), sequence (Q61143 whole entry, looked up): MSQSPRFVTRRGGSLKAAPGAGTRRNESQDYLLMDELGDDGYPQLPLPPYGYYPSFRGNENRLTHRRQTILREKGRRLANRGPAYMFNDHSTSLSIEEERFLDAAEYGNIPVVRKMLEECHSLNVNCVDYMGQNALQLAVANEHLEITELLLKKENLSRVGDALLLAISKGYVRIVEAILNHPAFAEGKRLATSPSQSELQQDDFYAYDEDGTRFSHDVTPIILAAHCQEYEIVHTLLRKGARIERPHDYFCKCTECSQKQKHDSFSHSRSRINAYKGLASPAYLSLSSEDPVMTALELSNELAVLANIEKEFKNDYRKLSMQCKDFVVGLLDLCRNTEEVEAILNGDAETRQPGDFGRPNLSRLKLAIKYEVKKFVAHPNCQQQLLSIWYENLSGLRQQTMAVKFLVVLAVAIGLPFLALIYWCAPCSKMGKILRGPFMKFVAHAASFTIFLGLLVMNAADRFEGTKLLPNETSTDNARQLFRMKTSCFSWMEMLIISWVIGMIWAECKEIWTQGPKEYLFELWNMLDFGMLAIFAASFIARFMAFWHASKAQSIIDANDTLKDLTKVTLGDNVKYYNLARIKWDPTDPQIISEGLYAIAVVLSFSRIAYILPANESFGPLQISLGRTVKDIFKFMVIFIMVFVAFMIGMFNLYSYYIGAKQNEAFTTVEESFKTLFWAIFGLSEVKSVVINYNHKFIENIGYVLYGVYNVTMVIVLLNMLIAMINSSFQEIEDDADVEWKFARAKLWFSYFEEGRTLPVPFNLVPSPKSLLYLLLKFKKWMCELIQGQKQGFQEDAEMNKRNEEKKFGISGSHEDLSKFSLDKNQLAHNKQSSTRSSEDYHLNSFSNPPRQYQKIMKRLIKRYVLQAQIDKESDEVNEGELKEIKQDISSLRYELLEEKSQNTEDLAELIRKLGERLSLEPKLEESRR

Cc1cc(C)c(C)c(S(=O)(=O)NCc2ccco2)c1C
inactive: outcome [1] | outcome [2] | outcome [3] | outcome [4] | outcome [5] | outcome [6] | outcome [7] | outcome [8] | outcome [9] | outcome [10] | outcome [11] | outcome [12] | outcome [13] | outcome [14] | outcome [16] | outcome [17]
active: potentiation [15] 28.1%

NC(=O)c1nsc(C(=O)N(Cc2ccco2)C(C(=O)NCc2ccccc2)c2ccc(O)cc2)c1N (stereo not given)
inactive: outcome [1] | outcome [2] | outcome [3] | outcome [4] | outcome [6] | outcome [7] | outcome [8] | outcome [9] | outcome [10] | outcome [11] | outcome [12] | outcome [13] | outcome [15] | outcome [16] | outcome [17]
active: inhibition [5] 72% | inhibition [14] 40%

Cc1ccc(C)c2[nH]c(=O)c(C(c3nnnn3C3CCCC3)N3CCOCC3)cc12 (stereo not given)
inactive: outcome [1] | outcome [2] | outcome [3] | outcome [4] | outcome [5] | outcome [6] | outcome [7] | outcome [8] | outcome [9] | outcome [10] | outcome [11] | outcome [12] | outcome [13] | outcome [14] | outcome [15] | outcome [16] | outcome [17]

COc1ccc(N(C(=O)c2snc(C(N)=O)c2N)C(C(=O)NC2CCCCC2)c2ccc(C)o2)c(OC)c1 (stereo not given)
inactive: outcome [1] | outcome [2] | outcome [3] | outcome [4] | outcome [5] | outcome [6] | outcome [7] | outcome [8] | outcome [9] | outcome [10] | outcome [11] | outcome [12] | outcome [13] | outcome [14] | outcome [15] | outcome [16] | outcome [17]

c1coc(CN=C2NC(=NCc3ccco3)c3ccccc32)c1
active: inhibition [5] 98% | inhibition [6] 49% | inhibition [10] 47.5% | inhibition [14] 35.3%
inactive: outcome [1] | outcome [2] | outcome [3] | outcome [4] | outcome [7] | outcome [8] | outcome [9] | outcome [11] | outcome [12] | outcome [13] | outcome [15] | outcome [16] | outcome [17]

Cc1ccc(C)n1-c1nnc(N2CCC(C(=O)NCCCN3CC(C)CC(C)C3)CC2)s1 (stereo not given)
inactive: outcome [2] | outcome [3] | outcome [4] | outcome [5] | outcome [6] | outcome [7] | outcome [8] | outcome [9] | outcome [10] | outcome [11] | outcome [12] | outcome [14] | outcome [15] | outcome [16] | outcome [17]
active: activation [1] 67% | activation [13] 20.3%

CCOCCCn1c(=S)[nH]c2cc(C(=O)NCCCN(CC)CC)ccc2c1=O
inactive: outcome [1] | outcome [2] | outcome [5] | outcome [6] | outcome [7] | outcome [8] | outcome [9] | outcome [10] | outcome [11] | outcome [12] | outcome [13] | outcome [14] | outcome [16] | outcome [17]
active: potentiation [3] 18% | potentiation [4] 10% | potentiation [15] 16.1%

O=[N+]([O-])c1cc(Cc2ccccc2)cc(C=Nc2ccc(N3CCOCC3)cc2)c1O
inactive: outcome [1] | outcome [2] | outcome [3] | outcome [4] | outcome [5] | outcome [6] | outcome [7] | outcome [8] | outcome [9] | outcome [10] | outcome [11] | outcome [12] | outcome [13] | outcome [14] | outcome [15] | outcome [16] | outcome [17]

COc1ccc(S(=O)(=O)N2CCCCCC2)cc1C(=O)N(C)Cc1ccc(Cl)cc1Cl
active: potentiation [4] 46% | potentiation [15] 14.4% | activation [17] 2180%
inactive: outcome [1] | outcome [2] | outcome [3] | outcome [5] | outcome [6] | outcome [7] | outcome [8] | outcome [9] | outcome [10] | outcome [11] | outcome [12] | outcome [13] | outcome [14] | outcome [16]

Cc1cc(NC(=O)C(C)SCC(=O)N(Cc2ccccc2)c2ccccc2)no1 (stereo not given)
active: inhibition [5] 90% | inhibition [14] 25.3%
inactive: outcome [1] | outcome [2] | outcome [3] | outcome [4] | outcome [6] | outcome [7] | outcome [8] | outcome [9] | outcome [10] | outcome [11] | outcome [12] | outcome [13] | outcome [15] | outcome [16] | outcome [17]

O=C(Nc1ccc(Cl)c(Cl)c1)N(CCCN1CCOCC1)Cc1cccs1
inactive: outcome [1] | outcome [2] | outcome [3] | outcome [4] | outcome [5] | outcome [6] | outcome [7] | outcome [8] | outcome [9] | outcome [10] | outcome [11] | outcome [12] | outcome [13] | outcome [14] | outcome [15] | outcome [16] | outcome [17]

COc1ccc(C(=O)N2CCN(c3c(C)cccc3C)CC2)cc1OC
inactive: outcome [1] | outcome [2] | outcome [3] | outcome [4] | outcome [5] | outcome [6] | outcome [7] | outcome [8] | outcome [9] | outcome [10] | outcome [11] | outcome [12] | outcome [13] | outcome [14] | outcome [16] | outcome [17]
active: potentiation [15] 15%

Cc1cccc(C)c1NC(=O)NCCCN1CCN(c2ccccc2)CC1
inactive: outcome [1] | outcome [2] | outcome [3] | outcome [4] | outcome [5] | outcome [6] | outcome [7] | outcome [8] | outcome [9] | outcome [10] | outcome [11] | outcome [12] | outcome [13] | outcome [14] | outcome [15] | outcome [16] | outcome [17]

Cc1nn2c(N3CCN(C)CC3)c3c(nc2c1-c1ccccc1)CCCC3
inactive: outcome [1] | outcome [2] | outcome [3] | outcome [4] | outcome [5] | outcome [6] | outcome [7] | outcome [8] | outcome [9] | outcome [10] | outcome [11] | outcome [12] | outcome [13] | outcome [14] | outcome [15] | outcome [16] | outcome [17]

O=C(C1CCCN(Cc2cccc(Cl)c2)C1)N1CCCCC1 (stereo not given)
inactive: outcome [1] | outcome [2] | outcome [3] | outcome [4] | outcome [5] | outcome [6] | outcome [7] | outcome [8] | outcome [9] | outcome [10] | outcome [11] | outcome [12] | outcome [13] | outcome [14] | outcome [15] | outcome [16] | outcome [17]
